Rows were chosen to be rich in hits. Some 7.5% of all compounds tested hit in one or more screens of this group.
NPC1 promoter act: qHTS Assay for NPC1 Promoter Activators; Huh7 NPC1 promoter luciferase reporter, 24 h; Potency, µM (top dose mostly 9.22 µM), usual class: activators; hit rate 2.4% among 320,000; also: nearly all actives have a fitted effect of over 60% in size
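Luminescence read-out of NPC1 promoter-driven luciferase in stably transfected Huh7 cells; compounds delivered in DMSO and left 24 h at 37C, 5% CO2, qHTS titration format.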
SMN2 splice enh: qHTS Assay for Enhancers of SMN2 Splice Variant Expression; HEK293 SMN2-luciferase splicing reporter, luminescence, 30-36 h; Potency, µM (top dose mostly 46.1 µM), hits mostly activators; hit rate 2.8% among 210,000; AID 1458, 2008; also: nearly all actives have a fitted effect of over 55% in size
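HEK293 cells carry an SMN2 minigene-luciferase reporter in which exon 7 inclusion puts luciferase in frame. Cells were seeded at 2000 cells/well, attached for 10-12 hours, then exposed to compounds for 30-36 hours at 37C before ONE-Glo luminescence.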
Rab9 prom act: qHTS Assay for Rab9 Promoter Activators. Huh7 Rab9 promoter-luciferase reporter, luminescence, 24 h. Potency, µM (titrated, usually from 9.22 µM), hits mostly activators. hit rate 2.8% among 320,000. AID 485297, 2010; also: nearly all actives have a fitted effect of over 60% in size
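Huh7 reporter line, Rab9 promoter upstream of luciferase. Compound exposure 24 h at 37 °C in reduced-serum medium with 10% FBS. Read-out: luminescence.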
FLuc counter: qHTS profiling assay for firefly luciferase inhibitor/activator using purifed enzyme and Km concentrations of substrates (counterscreen for miR-21 project) | Potency, µM (top dose mostly 57.5 µM), actives largely listed as inhibitors | AID 588342, 2011 | purified FLuc, Km substrates, luminescence inhibition | hit rate 6.9% among 360,000; also: nearly all actives have a fitted effect of over 55% in size
Target sequence (P08659 whole entry, looked up): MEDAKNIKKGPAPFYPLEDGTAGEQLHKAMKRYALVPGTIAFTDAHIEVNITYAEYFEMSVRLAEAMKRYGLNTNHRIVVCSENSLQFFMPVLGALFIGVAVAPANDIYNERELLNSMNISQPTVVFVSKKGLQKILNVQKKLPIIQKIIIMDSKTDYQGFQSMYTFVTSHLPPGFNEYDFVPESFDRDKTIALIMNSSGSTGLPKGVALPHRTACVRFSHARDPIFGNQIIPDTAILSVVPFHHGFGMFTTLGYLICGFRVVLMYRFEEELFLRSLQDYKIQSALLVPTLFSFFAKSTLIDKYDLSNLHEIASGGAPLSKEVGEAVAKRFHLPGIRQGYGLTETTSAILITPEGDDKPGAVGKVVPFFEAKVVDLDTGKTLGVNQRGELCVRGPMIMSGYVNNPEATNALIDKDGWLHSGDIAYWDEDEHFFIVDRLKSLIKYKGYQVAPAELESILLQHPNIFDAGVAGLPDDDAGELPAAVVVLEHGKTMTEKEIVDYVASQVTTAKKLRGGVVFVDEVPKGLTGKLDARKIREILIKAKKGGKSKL
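Biochemical qHTS of compounds, final roughly 60 µM downward over six points, against 10 nM purified firefly luciferase using Km concentrations of substrates (10 uM D-luciferin, 10 uM ATP) in Tris acetate pH 7.5 buffer; luminescence output.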
ELG1 genotox: qHTS screen for small molecules that induce genotoxicity in human embryonic kidney (HEK293T) cells expressing luciferase-tagged ELG1; Potency, µM (highest dose often 46 µM), most hits filed as activators; HEK293T ELG1-luciferase reporter, luminescence, 16 h; hit rate 1.3% among 330,000; AID 504466, 2011; also: nearly all actives have a fitted effect of over 60% in size
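ELG1-luciferase HEK293T cells, 2,000/well; compound pinned in; 16 hr, 37 °C, 5% CO2; ONE-Glo, 30 min RT; luminescence on CCD imager.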
Numbers stand for hits; 0 = inactive; ? = inconclusive; - = no result given; [ ] = remark or other dose. Calls follow the shape of the dose curve; as a rule, active = well fitted curve in the direction sought with a large enough effect; inconclusive = small, poorly fitted or top-dose-only effect, or another doubt; inactive = no such curve, though single readings can be large; an effect the other way counts as inactive or inconclusive.

SMILES	NPC1 promoter act	SMN2 splice enh	Rab9 prom act	FLuc counter	ELG1 genotox
CC(=O)Nc1ccc2c(c1)ncn2-c1ccc(C)cc1	1.1µM	8.9µM	1.8µM	5.4µM	9.2µM
Cc1ccc(S(=O)(=O)N/N=C\c2ccc3c(c2)OCO3)cc1C	0	-	0	0	0
CS(=O)(=O)c1ccc(C(=O)Nc2cc(S(C)(=O)=O)ccc2Cl)cc1	0	-	0	0	0
CC1C(=O)NN=C1C(=O)N/N=C\c1ccc(O)cc1O (centres undefined)	0	0	0	16.9µM	0
Brc1ccccc1-n1nnc(-c2nccs2)n1	2.5µM	-	1.4µM	7.6µM	8.2µM
Cc1nc2scc(-c3ccccc3)c2c(=O)n1N=C1C=CC(=O)C=C1	0	-	?	19µM	?
O=C1C(=O)N(C2CCN(C(=O)c3cccc(Cl)c3)CC2)CCN1Cc1ccc(F)cc1	-	-	-	0	-
CCCC(C)NNC(=O)c1cc2ccccc2[nH]1 (centres undefined)	0	0	0	0	0
Cc1ccccc1NC(=O)CSc1nnc(-c2ccccn2)o1	0	-	?	0	0
COc1ccc(NC(=O)c2cc(-c3ccccc3Cl)no2)cc1	0	0	0	9.5µM	0
Clc1ccc(CN=C2Nc3ccccc3CS2)cc1	3.16µM	12.6µM	2.24µM	6.01µM	?
COC(=O)c1ccc(-c2ccc(/C=N/N3C(=O)C4C5C=CC(CC5)C4C3=O)o2)cc1 (centres undefined)	3.2µM	5µM	3.2µM	24µM	0
CC1(C)CC(=O)C2=C(C1)O[C@@]1(c3ccsc3)Cc3cc(C#N)ccc3C2O1	0[1.84 µM]	-	0[1.84 µM]	?	-
Cc1nc(-c2ccc(F)cc2)c(CC(=O)N2CCN(S(=O)(=O)c3cccc(F)c3)CC2)s1	0	-	0	0	0
Cc1nc(NC(=O)/C=C/c2ccc(C(C)(C)C)cc2)sc1C(=O)N(C)C	0	0	0	?	0
Cc1cc(C)cc(NC(=O)c2sc3nc(C)cc(C)c3c2N)c1	1.8µM	-	3.2µM	9.5µM	?
CCOC(=O)Cc1csc(NC(=O)c2ccco2)n1	?	7.94µM	?	?	16.4µM
C/C(=N/OC(=O)C1CC1)c1cc(-c2ccc(Cl)cc2)no1	?	-	2.82µM	5.36µM	?
Cc1ccc(CCNC(=O)CCn2nc(-c3ccc(C)cc3)ccc2=O)cc1	-	-	-	0	-
O=C(NC1CC1)c1cc2c(s1)-c1ccccc1OC2	0	0	0	12µM	?
Cc1csc(NC(=O)Nc2cccc(Cl)c2)n1	?	11µM	?	5.4µM	?
O=C(Nc1ccc(Cl)c(Cl)c1)Nc1nccs1	0	-	0	13µM	0
CCN(CC)S(=O)(=O)c1cc(NC(=O)c2ccc(-n3cncn3)c([N+](=O)[O-])c2)ccc1C	0	-	0	0	0
CCc1ccccc1Nc1nc(N)nc(CSc2nnnn2C)n1	0	0	0	0	0
Cc1cccn2cc(COc3ccc(-c4ccccc4)cc3)nc12	?	-	?	9.5µM	?
SMILES	NPC1 promoter act	SMN2 splice enh	Rab9 prom act	FLuc counter	ELG1 genotox
CCOc1ccc(NC(=O)NCCc2c(C)nn(C)c2C)cc1	-	-	-	0	-
Cc1ccnc(N=Cc2nc(-c3ccccc3Br)oc2O)c1	0	0	?	5.4µM	0
CCN1CCN(Cc2c(O)ccc3c2O/C(=C\c2ccccc2)C3=O)CC1	0	0	0	0	0
O=C(CC(=O)c1cccc([N+](=O)[O-])c1)Nc1ccccc1Cl	0	0	0	23.9µM	0
Cc1occc1-c1nnc(SCC(=O)c2c(N)n(C3CC3)c(=O)[nH]c2=O)n1C	0	-	0	0	0
CCCc1nnc(NC(=O)c2cc(=O)c3cc(C)c(C)cc3o2)s1	-	0	-	12µM	-
CCN(CC)c1ccc(-c2nn3c(-c4ccccc4OC)nnc3s2)cc1	0	0	0	19µM	0
CCOC(=O)c1ccc(NC(=O)CN2C(=O)CSC2=O)cc1	0	0	0	21.3µM	0
N#C/C(=C\c1ccc(OCC(N)=O)cc1)c1ccccc1	0	0	0	3.8µM	?
C=CCC(C)(O)c1ccc(OC)cc1 (centres undefined)	-	0	-	-	-
CN(C)c1ccc(N=Nc2ccccc2C(=O)OCC(=O)N(C)c2ccccc2)cc1	0	?	0	1.35µM	0
COc1ccc2nc(NC(=O)c3ccoc3C)sc2c1	0.631µM	2µM	0.447µM	1.2µM	?
CCc1ccc(C2=NN(C(C)=O)C(c3ccco3)C2)cc1 (centres undefined)	3.5µM	13µM	1.8µM	8.5µM	16µM
COc1ccc(/C=C/c2ccccc2)cc1[C@H]1[C@@H]2C=CCC[C@@]2(C)C(=O)N1Cc1ccccc1	0	-	0	13µM	0
Cc1cc(C(=O)Nc2ccc(Br)cn2)sc1C	1µM	-	2.2µM	-	?
COc1ccc(OC)c(NC(=O)c2cc3c(s2)-c2ccccc2SC3)c1	-	0	-	0	-
CC(C)c1ccc(OCC(=O)Nc2ccc3oc(=O)ccc3c2)cc1	0	-	0	?	0
COc1ccc(C(=O)C2CCN(C(=O)Nc3ccc(C)cc3)CC2)cc1	0	-	0	4.78µM	0
O=C1/C(=C/N(C(=O)c2ccco2)c2ccc(Cl)cc2)Sc2ccccc21	?	14µM	?	0.13µM	?
COC(=O)c1cccc(-n2c(C)cc(C=O)c2C)c1	0	0	0	0	0
Cn1cc(Br)c(C(=O)NNC(=O)Cc2ccc(Cl)cc2)n1	0	-	0	0	0
COc1ccc(CCN2CCCn3c2nc2c3c(=O)n(CC(N)=O)c(=O)n2C)cc1OC	0	-	0	0	0
Cc1cccc(NC(=O)/C(C#N)=C\c2cccnc2)c1	0	0	0	?	0
COc1ccccc1NC(=O)CCc1nnc2ccc(N3CCN(C)CC3)nn12	0	-	0	0	0
CNC(=O)CCCCC(=O)N/N=C/c1ccc(Cl)cc1Cl	0	-	0	0	0
SMILES	NPC1 promoter act	SMN2 splice enh	Rab9 prom act	FLuc counter	ELG1 genotox
COc1ccc(-c2nc(C#N)c(N3CCC(C(N)=O)CC3)o2)cc1	0	0	0	0	0
Cc1cc(C)n(CCCNC(=O)c2ccc(C)c(S(=O)(=O)N3CCOCC3)c2)n1	0	-	0	0	0
O=C(Nc1ccccc1C(=O)N/N=C/c1ccncc1)c1ccccc1	?	-	?	1.9µM	0
O=C(O)COc1ccc(/C=C/c2nc(-c3ccccc3O)n[nH]2)cc1	0	-	0	10.7µM	0
Cn1c(NC(=S)Nc2ccccc2)nc2ccccc21	?	8.91µM	?	6.75µM	?
CSc1cccc(NC(C)=O)c1	0	0	0	0	0
Cc1ccnc(Nc2nc(-c3ccccc3)cs2)c1	1.4µM	-	?	1.1µM	?
Fc1cccc(CNc2ncnc3ccc(-c4ccccc4Cl)cc23)c1	0	-	0	?	-
O=C(Cc1ccc(Cl)cc1)Nc1ccc2oc(-c3ccccc3)nc2c1	-	0	-	0	-
Cc1cc(-c2ccccc2)nc(N/N=C/c2cccnc2)n1	0	-	0	12µM	0
Cc1ccc(Cl)c(OCC(=O)Nc2ccc3c(c2)OCCO3)c1	2.8µM	18µM	1.4µM	1.9µM	0
O=C(Nc1c(C(=O)c2ccc(Cl)cc2)oc2ccccc12)c1cc(=O)c2ccccc2o1	-	0	-	0	-
COc1ccc(CCNC(=O)Cc2cccc(C(F)(F)F)c2)cc1OC	0	-	0	0	0
O=C(CSc1nc2ccccc2[nH]1)c1ccco1	?	?	3.98µM	16.9µM	?

Screens: PubChem, National Center for Advancing Translational Sciences (NCATS)
